Data reported in the supplement of paper PMC11732987, “Enantioselective OTUD7B fragment discovery through chemoproteomics screening and high-throughput optimisation” (Communications Chemistry, 2025).

What was measured:
Assay in all cases: log2 ratio of Biotin-Ahx-Ub-VS probe labelling (fragment/DMSO); higher = less target engagement (more negative = stronger competition), active = hit call of the paper (q ≤ 0.05, log2 ratio ≤ -1)
Settings in all cases: compound concentration: 200 uM; treatment time: 3 h
OTUD6B = target: T1, OTUD6B (UniProt Q8N6M0)
T1 sequence (whole entry): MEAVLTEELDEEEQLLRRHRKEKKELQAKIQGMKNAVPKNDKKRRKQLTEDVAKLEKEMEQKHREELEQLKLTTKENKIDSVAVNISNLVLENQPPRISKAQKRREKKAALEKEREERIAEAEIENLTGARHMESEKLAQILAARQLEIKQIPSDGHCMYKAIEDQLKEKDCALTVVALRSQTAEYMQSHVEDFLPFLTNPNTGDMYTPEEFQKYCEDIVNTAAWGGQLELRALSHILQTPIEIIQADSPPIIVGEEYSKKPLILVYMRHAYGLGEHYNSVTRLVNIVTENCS
Outline: (§1)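 Fragment (200 µM) or vehicle was incubated for 3 h with triplicate HEK293T lysate samples of 495 µg, which were then treated with Biotin-Ahx-Ub-VS at 0.5 µM final for 1 h. Labelled DUBs were enriched on NeutrAvidin, digested with LysC and trypsin, and analysed by diaPASEF LC-MS/MS. Values are average log2 fragment/vehicle ratios from an unpaired t-test on global-median-normalised Spectronaut label-free quantities, using proteins with ≥2 unique peptides.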

OTUD7B = target: T2, OTUD7B (UniProt Q6GQQ9)
T2 sequence (whole entry): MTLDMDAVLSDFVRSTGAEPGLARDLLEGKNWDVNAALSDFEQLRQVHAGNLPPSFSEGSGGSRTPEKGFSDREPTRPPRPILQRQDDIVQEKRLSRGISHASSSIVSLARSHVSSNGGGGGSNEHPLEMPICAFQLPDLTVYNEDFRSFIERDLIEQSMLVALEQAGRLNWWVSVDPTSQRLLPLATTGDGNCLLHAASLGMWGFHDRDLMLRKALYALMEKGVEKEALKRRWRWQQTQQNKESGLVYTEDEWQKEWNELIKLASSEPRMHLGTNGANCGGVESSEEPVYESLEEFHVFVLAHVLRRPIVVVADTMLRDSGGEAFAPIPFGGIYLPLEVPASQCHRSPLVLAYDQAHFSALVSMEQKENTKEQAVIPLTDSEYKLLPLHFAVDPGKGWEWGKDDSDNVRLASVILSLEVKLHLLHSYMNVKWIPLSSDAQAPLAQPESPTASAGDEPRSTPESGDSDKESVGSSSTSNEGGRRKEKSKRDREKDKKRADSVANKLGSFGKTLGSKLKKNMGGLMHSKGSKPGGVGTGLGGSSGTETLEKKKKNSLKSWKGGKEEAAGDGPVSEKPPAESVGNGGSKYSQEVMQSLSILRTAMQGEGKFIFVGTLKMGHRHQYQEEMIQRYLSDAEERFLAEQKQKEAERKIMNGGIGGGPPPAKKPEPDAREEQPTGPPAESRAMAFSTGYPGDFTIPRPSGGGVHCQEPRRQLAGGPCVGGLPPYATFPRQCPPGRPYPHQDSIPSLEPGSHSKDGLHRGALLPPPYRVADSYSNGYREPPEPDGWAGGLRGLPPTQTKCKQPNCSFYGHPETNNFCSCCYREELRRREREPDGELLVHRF
Outline: as §1

PRPF8 = PRPF8 (UniProt Q6P2Q9)
Outline: as §1

PSMD7 = target: T3, PSMD7 (UniProt P51665)
T3 sequence (whole entry): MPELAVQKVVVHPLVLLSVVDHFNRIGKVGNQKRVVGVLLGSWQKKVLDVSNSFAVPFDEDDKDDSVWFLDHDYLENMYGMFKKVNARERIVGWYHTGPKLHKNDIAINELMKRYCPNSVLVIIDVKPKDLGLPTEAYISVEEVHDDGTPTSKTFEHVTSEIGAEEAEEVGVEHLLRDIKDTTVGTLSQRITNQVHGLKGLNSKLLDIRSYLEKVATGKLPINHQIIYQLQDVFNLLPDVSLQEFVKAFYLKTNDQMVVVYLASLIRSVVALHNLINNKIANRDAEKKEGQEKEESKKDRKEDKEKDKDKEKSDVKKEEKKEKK
Outline: as §1

UCHL1 = UCHL1 (UniProt P09936)
Chain of UCHL1 (P09936 whole entry, looked up): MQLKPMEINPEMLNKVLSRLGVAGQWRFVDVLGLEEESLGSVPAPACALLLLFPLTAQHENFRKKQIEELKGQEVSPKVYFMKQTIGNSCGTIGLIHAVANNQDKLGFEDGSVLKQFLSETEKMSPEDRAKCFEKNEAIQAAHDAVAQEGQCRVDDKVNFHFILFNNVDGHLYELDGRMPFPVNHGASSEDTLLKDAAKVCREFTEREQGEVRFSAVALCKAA
Outline: as §1

UCHL3 = target: T4, UCHL3 (UniProt P15374)
T4 sequence (whole entry): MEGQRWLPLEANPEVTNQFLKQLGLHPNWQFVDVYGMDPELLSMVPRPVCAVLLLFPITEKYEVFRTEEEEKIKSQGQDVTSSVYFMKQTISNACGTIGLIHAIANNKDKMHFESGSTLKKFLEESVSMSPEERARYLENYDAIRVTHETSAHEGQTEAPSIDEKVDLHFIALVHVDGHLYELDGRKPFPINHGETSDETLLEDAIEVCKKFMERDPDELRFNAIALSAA
Outline: as §1

UCHL5 = target: T5, UCHL5 (UniProt Q9Y5K5)
T5 sequence (whole entry): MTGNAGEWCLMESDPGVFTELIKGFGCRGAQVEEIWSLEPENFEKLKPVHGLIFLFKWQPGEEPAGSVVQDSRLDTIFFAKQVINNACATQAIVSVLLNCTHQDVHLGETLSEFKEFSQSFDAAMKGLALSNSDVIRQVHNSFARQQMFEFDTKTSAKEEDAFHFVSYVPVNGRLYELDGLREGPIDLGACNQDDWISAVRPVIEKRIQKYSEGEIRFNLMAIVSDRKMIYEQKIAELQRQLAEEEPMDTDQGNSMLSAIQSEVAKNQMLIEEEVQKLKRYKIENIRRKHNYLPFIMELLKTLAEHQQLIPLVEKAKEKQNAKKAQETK
Outline: as §1

USP10 = USP10 (UniProt Q14694)
Chain of USP10 (Q14694 whole entry): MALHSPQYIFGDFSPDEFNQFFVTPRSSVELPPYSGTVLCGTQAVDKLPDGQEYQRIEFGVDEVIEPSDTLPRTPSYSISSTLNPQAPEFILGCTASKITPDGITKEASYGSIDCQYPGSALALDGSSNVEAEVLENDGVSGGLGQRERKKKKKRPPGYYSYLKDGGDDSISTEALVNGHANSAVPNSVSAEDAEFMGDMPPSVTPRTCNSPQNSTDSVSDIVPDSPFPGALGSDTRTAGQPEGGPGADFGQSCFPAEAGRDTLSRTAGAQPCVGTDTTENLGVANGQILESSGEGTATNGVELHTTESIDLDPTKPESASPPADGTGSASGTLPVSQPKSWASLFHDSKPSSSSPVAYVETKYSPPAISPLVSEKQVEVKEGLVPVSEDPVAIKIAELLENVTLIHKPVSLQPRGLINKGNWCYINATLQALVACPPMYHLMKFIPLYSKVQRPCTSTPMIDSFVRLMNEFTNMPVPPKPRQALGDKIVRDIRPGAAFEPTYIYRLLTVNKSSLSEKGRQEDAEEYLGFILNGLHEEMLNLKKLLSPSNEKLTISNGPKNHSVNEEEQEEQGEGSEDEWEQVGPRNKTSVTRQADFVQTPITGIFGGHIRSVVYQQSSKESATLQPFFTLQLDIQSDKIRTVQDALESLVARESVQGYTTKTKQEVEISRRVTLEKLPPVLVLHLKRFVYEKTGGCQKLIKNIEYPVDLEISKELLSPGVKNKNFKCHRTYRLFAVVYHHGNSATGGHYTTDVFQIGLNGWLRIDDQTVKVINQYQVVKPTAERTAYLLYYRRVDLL
Outline: as §1

USP15 = target: T6, USP15 (UniProt Q9Y4E8)
T6 sequence (whole entry): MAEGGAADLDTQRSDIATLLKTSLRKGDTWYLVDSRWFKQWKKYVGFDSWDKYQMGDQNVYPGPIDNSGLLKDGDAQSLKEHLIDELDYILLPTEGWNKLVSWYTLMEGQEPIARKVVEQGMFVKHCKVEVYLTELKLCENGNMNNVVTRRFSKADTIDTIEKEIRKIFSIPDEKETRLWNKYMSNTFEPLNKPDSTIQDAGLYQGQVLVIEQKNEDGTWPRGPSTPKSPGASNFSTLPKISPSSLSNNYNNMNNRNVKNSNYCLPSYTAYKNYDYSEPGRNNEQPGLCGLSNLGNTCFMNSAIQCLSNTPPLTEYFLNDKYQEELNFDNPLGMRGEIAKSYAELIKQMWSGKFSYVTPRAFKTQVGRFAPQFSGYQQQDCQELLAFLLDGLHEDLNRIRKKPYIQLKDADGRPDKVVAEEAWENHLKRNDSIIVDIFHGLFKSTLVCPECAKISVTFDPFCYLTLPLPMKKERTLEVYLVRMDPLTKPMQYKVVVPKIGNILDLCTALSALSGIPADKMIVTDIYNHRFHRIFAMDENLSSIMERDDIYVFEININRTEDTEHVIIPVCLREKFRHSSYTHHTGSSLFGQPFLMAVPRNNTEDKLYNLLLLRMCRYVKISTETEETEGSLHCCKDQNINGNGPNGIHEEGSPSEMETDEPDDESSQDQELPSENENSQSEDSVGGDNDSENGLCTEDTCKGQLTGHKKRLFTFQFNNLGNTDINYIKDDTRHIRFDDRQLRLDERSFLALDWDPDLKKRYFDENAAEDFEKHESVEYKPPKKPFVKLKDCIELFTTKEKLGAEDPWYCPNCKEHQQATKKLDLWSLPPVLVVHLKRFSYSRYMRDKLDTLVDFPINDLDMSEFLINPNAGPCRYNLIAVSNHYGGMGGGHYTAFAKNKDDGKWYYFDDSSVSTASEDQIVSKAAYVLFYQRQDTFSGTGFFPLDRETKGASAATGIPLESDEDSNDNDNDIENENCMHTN
Outline: as §1

USP16 = USP16 (UniProt Q9Y5T5)
Chain of USP16 (Q9Y5T5 whole entry, looked up): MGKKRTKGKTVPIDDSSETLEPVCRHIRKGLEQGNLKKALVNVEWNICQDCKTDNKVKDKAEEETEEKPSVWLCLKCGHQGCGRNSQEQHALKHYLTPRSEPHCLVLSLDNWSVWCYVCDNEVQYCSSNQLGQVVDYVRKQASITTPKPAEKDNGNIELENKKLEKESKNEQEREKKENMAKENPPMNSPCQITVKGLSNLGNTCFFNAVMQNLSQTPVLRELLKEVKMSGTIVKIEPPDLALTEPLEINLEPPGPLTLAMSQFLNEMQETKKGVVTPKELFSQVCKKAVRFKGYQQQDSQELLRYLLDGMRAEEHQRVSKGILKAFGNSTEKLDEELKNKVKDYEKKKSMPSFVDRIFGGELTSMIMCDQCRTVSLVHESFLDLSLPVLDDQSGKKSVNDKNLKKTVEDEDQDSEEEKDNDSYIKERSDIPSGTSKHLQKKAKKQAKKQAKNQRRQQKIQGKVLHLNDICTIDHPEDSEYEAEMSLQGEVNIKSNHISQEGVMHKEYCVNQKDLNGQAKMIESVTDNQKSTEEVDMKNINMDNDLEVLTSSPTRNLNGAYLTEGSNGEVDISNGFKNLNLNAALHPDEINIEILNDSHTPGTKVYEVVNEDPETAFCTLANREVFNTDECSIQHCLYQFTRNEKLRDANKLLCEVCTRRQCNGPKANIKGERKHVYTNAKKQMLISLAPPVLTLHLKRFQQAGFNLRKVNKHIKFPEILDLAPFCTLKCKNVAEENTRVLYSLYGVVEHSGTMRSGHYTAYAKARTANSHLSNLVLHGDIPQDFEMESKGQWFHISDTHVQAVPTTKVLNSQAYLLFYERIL
Outline: as §1

Measured: log2 ratio of Biotin-Ahx-Ub-VS probe labelling

Cl.Cn1nccc1C(NC(=O)CCl)c1ccccc1 (stereo not given)
active: UCHL1 -1.03
inactive: OTUD6B -0.147 | OTUD7B -0.872 | PRPF8 0.0203 | PSMD7 -0.597 | UCHL3 0.209 | UCHL5 -0.353 | USP10 -0.0201 | USP15 -0.218 | USP16 -0.0928
